# Among all 360,000 compounds or so, about 950 (0.26%) were called active. The full list was thinned out, with actives kept by preference. Values without a mark were called inactive. No stated cut-off is given here; in the data, active means inhibition above about 11%; inactive means the rest.
# Assay: reduced absorbance of E. coli cultures with phage – HTS, RecBCD inhibitor project, primary screen (AID 651602)
# Details: growth absorbance, at 11.9 µM, stronger effect = higher value
row,Compound,inhibition
1,O=[N+]([O-])c1cnc2ccc3ccccc3c2c1,18.9% (active)
2,CCC1(C)CC(CCNCc2ccc(N(C)C)cc2)(c2ccc(F)cc2)CCO1 (stereo not given),4.38%
3,CCc1nnc(NS(=O)(=O)c2ccc(N=Cc3c(O)n(-c4ccccc4)c(=O)[nH]c3=O)cc2)s1,11.9% (active)
4,O=c1[nH]c(=O)n(-c2ccccc2)c(O)c1C=NC12CN3CN(CN(C3)C1)C2,1.36%
5,COc1ccc(N=Cc2c(O)n(C)c(=O)[nH]c2=O)cc1,0.79%
6,COC(=O)C1=C(c2ccc(OCc3ccccc3)cc2)C[C@@H]2CC[C@H]1N2C(=O)NCc1cccc(F)c1,4.61%
7,C/C(=N/O)c1ccc2ccc3ccccc3c2c1,1.01%
8,Cc1cccc(-n2c(C)nc3cc(C(=O)N4CCC5(CC4)OCCO5)ccc32)c1,4.97%
9,Cc1ccc(-n2c(-c3ccc([N+](=O)[O-])cc3)nc3ccccc3c2=O)cc1,0.89%
10,N#CC1=C(N)Oc2c(c(=O)oc3ccccc23)C1c1ccccc1OC(=O)c1cccs1 (stereo not given),5.44%
